Results from PubChem BioAssay AID624296 (National Center for Advancing Translational Sciences (NCATS), 2012).
The campaign covered roughly 350,000 compounds. About 9,900 (2.8%) were called active. Where a call stands in place of a potency, no number is given. Another 15% or so got no clear call; they are omitted. The call rests on the fitted dose curve; in most records, active means well fitted activation curve with a large enough effect; inconclusive means small, poorly fitted or top-dose-only effect; inactive means no such curve, though single readings can be large or run the other way. The full list was thinned out, with actives kept by preference.

test: A quantitative high throughput screen for small molecules that induce DNA re-replication in MCF 10a normal breast cells.; further: nearly all actives have a fitted effect of over 50% in size; details: MCF 10A DNA re-replication, Hoechst nuclear intensity, 48 h; series mostly up to 46.1 µM
Potency means the concentration at half of the fitted maximal effect.

Compound | Potency | activity, positive = re-replication
Nc1c(N(Cc2ccco2)C(=O)c2cccc(F)c2)c(=O)[nH]c(=O)n1Cc1ccccc1 | inactive | –
Cc1ccc2cc(/C=N/NC(=O)[C@@H]3CCCN3)c(Cl)nc2c1 | inactive | –
O=C(COc1ccc(Cl)cc1Cl)N/N=C/c1ccccn1 | inactive | –
Cc1ccc(Br)c(NS(=O)(=O)c2cccc(C(=O)N3CCNC(=O)C3)c2)c1 | inactive | –
O=S(=O)(NCC1CN(S(=O)(=O)c2ccc3c(c2)OCCO3)C1)c1c(F)cccc1F | inactive | –
Cc1ccc(Nc2c(O)nc[nH]c2=O)cc1C | inactive | –
COc1ccc(NC(C)=O)cc1NC(=O)CN1CCN(C2c3ccccc3-c3ccccc32)CC1 | 20.6 µM (active) | –
COc1ccccc1Cc1nc(-c2ccc(C)cc2)no1 | 5.8 µM (active) | –
CC[C@]12c3[nH]c4cc(CCC(=O)N(C)C)ccc4c3CCN1C(=O)[C@@H](CC(=O)NCC13CC4CC(CC(C4)C1)C3)C[C@@H]2C(=O)N1CCN(C(=O)C2CC2)CC1 | inactive | –
C/C(=N\Nc1ccccc1)c1cccs1 | inactive | –
COc1cccc(/C=N/Nc2cc(C)nc(-c3ccccc3O)n2)c1O | inactive | –
O=C(O)c1ccc(N/N=C/c2ccc3ncccc3c2)cc1 | inactive | –
COc1ccc(CNc2nnnn2C)cc1 | inactive | –
O=C(c1cccc(S(=O)(=O)N2CCCCCC2)c1)N1CCN(Cc2ccccc2)CC1 | inactive | –
CCOC(=O)/C(C#N)=C/c1ccc(OCC(=O)Nc2ccccc2)c(OC)c1 | inactive | –
O=S1(=O)CCOC[C@H](Cc2ccccc2)N1Cc1ccccc1Br | inactive | –
COc1ccc(OC)c(C(=O)c2ccc(Cl)cc2)c1 | inactive | –
COc1ccc(Nc2ccc([N+](=O)[O-])cn2)cn1 | inactive | –
COc1ccc2sc(-c3ccc(N(C)C)cc3)c(-c3ccc4cc[nH]c4c3)c2c1 | 16.4 µM (active) | –
COC(=O)c1sc2ncccc2c1OCc1ccc(Cl)cc1Cl | – | -182% [at 0.0737 µM] (inactive)
Cc1csc(NC(=O)c2ccc(C)s2)n1 | inactive | –
CN(C(=O)c1cccc(NC(=O)Cc2ccc(NC(=O)C3CCN(C(=O)C4CCCCC4)CC3)cc2)c1)C1CCC1 | inactive | –

Compound | Potency | activity, positive = re-replication
CSc1nnc(NC(=O)c2nc(S(=O)(=O)Cc3ccc(C)cc3)ncc2Cl)s1 | 1.16 µM (active) | –
CCN(c1ccccc1)S(=O)(=O)c1ccc(C(=O)Nc2ccccc2OC)cc1 | inactive | –
FC(F)(F)c1cc(-c2ccco2)nc(NCc2ccc(Cl)cc2)n1 | 16.4 µM (active) | –
COCc1nnc(NC(=O)c2ccc3c(c2)OCO3)s1 | inactive | –
COC(=O)[C@]1(Cc2ccccc2)N[C@H](CN(C)S(=O)(=O)c2ccc(F)cc2)[C@@H]2C(=O)N(Cc3ccccc3)C(=O)[C@@H]21 | inactive | –
O=C(CSc1cccc[n+]1[O-])c1ccc(-c2ccccc2)cc1 | 8.2 µM (active) | –
O=C(CSc1nccn1-c1cccc(F)c1)NC1CCCC1 | inactive | –
O=C(CN1C(=O)C2C3CCC(C3)C2C1=O)Oc1ccc2ccccc2c1 (stereo not given) | inactive | –
O=C(c1ccc(Cl)c(S(=O)(=O)N2CCCCCC2)c1)N1CCN(c2ccc(O)cc2)CC1 | inactive | –
COCCNC(=O)COc1ccc(N(C)S(=O)(=O)c2ccc3ccccc3c2)cc1 | inactive | –
COCCN(C(=O)C(C)N1C(=O)c2ccccc2C1=O)c1c(N)n(CC(C)C)c(=O)[nH]c1=O (stereo not given) | inactive | –
CC(=O)c1sc(N/N=C/c2ccc(C(C)C)cc2)nc1C | 13 µM (active) | –
O=C(Nc1ccccc1-c1ccccc1)c1cccs1 | inactive | –
c1ccc(CNc2ncnc3[nH]ncc23)cc1 | inactive | –
CNC(=O)c1ccc(NC(=O)c2cccc(C(F)(F)F)c2)cc1 | inactive | –
CCc1nc(C)cn1S(=O)(=O)c1cc([N+](=O)[O-])ccc1Cl | 6.51 µM (active) | –
O=C(Nc1cccc(S(=O)(=O)N2CCCC2)c1)c1cncc(Br)c1 | inactive | –
COc1cccc2sc(N(CCCN(C)C)C(=O)CCS(=O)(=O)c3ccccc3)nc12 | 6.51 µM (active) | –
CCCn1nc(C(=O)OCc2nc(N)nc(Nc3ccccc3C)n2)c2ccccc2c1=O | inactive | –
COc1cc(C2C(C(=O)c3ccc(C)o3)=C(O)C(=O)N2CCc2ccccc2)ccc1O (stereo not given) | inactive | –
Cc1noc(C)c1S(=O)(=O)N(C)C[C@H]1Oc2ccc(NC(=O)C3CC3)cc2C(=O)N([C@H](C)CO)C[C@@H]1C | inactive | –
CC(=O)c1c(C)oc2ccc(NS(=O)(=O)c3ccccc3)cc12 | inactive | –

Compound | Potency | activity, positive = re-replication
CCc1ccc(C(=O)C(C)OC(=O)CN2C(=O)NC3(CCCC3)C2=O)cc1 (stereo not given) | inactive | –
Cc1ccc(CCC(=O)Nc2ncc(Cc3cc(Cl)ccc3Cl)s2)o1 | 1.16 µM (active) | –
Cc1occc1-c1nnc(SCC(=O)NC2(C#N)CCCC2)n1C | inactive | –
Cc1c(NC(=O)CN(C)CC(=O)Nc2ccc(F)c(F)c2F)c(=O)n(-c2ccccc2)n1C | inactive | –
CC(=O)c1cc(C#N)c(N2CCCCC2)nc1C | inactive | –
NC(=O)C1=C[C@@H](c2ccc3c(c2)OCO3)C[C@@H](OCCCCO)O1 | inactive | –
CC[C@]12c3[nH]c4ccc(Cl)cc4c3CCN1C(=O)[C@@H](CC(=O)NCCCOC)C[C@@H]2C(=O)N1CCN(C(=O)C2CC2)CC1 | inactive | –
CN1C(=O)c2ccc(NC(=O)C3CCCCC3)cc2C1=O | 10.3 µM (active) | –
CCCCCOc1ccc(CSC2=NCCN2)cc1[N+](=O)[O-] | 20.6 µM (active) | –
COC(=O)c1ccc2c(=O)n(CC3CCCO3)c(=S)[nH]c2c1 (stereo not given) | 23.1 µM (active) | –
Cc1ccc(CNC(=O)COc2ccc3c(c2)CCC3)cc1 | inactive | –
CC(=O)Nc1ccc(NC(=O)c2sc3nc4c(c(-c5ccc(C)cc5)c3c2N)CCC4)cc1 | 5.8 µM (active) | –
Cc1ccc(C(=O)NCCNC(=O)c2ccccc2)cc1 | inactive | –
Cc1cccn2c(=O)c3cc(C#N)c(=O)n(CCCN4CCOCC4)c3nc12 | 18.4 µM (active) | –
COc1ccc(/C(C)=N/NC(=O)CCC(=O)Nc2ccc(Cl)cc2Cl)c(OC)c1 | inactive | –
Cc1ccc(NS(=O)(=O)c2ccc(C)c(NC(=O)COc3ccc4ccccc4c3)c2)c(C)c1 | inactive | –
CCCCc1ccc(NC(=O)CN2C(=O)NC(Cc3ccccc3)C2=O)cc1 (stereo not given) | inactive | –
O=C(O)c1ccc(Cn2cnc3c(=S)nc[nH]c32)cc1 | inactive | –
O=C(Nc1ccc(Br)cn1)c1ccc([N+](=O)[O-])cc1Cl | inactive | –
CC(C)OC(=O)CN1C(=O)c2ccccc2C1=O | inactive | –
COc1cccc(C(=O)Nc2nc3ccc(S(C)(=O)=O)cc3s2)c1 | inactive | –
